# Measurements reported in the supplement of paper PMC6992640.
# Structures can show the parent of a compound that is named as a salt. ± gives the standard deviation of the averaged measurements.
# Experiments:
# Assay in all cases: cell viability (% of vehicle); higher = less cytotoxic
# HCI01 [1] = cells of a triple-negative basal-like breast cancer xenograft; details: 1 µM; 72 h
# UCD52 [2] = cells of a triple-negative basal-like breast cancer xenograft; details: 1 µM; 72 h
# WHIM2 [3] = cells of a triple-negative basal-like breast cancer xenograft; details: 1 µM; 72 h
# WHIM30 [4] = cells of a triple-negative basal-like breast cancer xenograft; details: 1 µM; 72 h
# HCI01 [5] = details: 10 µM; 72 h
# HCI03 = cells of an ER-positive luminal breast cancer xenograft; details: 10 µM; 72 h
# HCI09 = cells of a triple-negative luminal androgen receptor type breast cancer xenograft; details: 10 µM; 72 h
# HCI11 = cells of an ER-positive luminal breast cancer xenograft; details: 10 µM; 72 h
# HCI13 = cells of an ER-positive luminal breast cancer xenograft; details: 10 µM; 72 h
# HCI16 = cells of a triple-negative basal-like breast cancer xenograft; details: 10 µM; 72 h
# UCD52 [6] = details: 10 µM; 72 h
# WHIM2 [7] = details: 10 µM; 72 h
# WHIM30 [8] = details: 10 µM; 72 h
Compound,cell viability (HCI01 [1]),cell viability (UCD52 [2]),cell viability (WHIM2 [3]),cell viability (WHIM30 [4]),cell viability (HCI01 [5]),cell viability (HCI03),cell viability (HCI09),cell viability (HCI11),cell viability (HCI13),cell viability (HCI16),cell viability (UCD52 [6]),cell viability (WHIM2 [7]),cell viability (WHIM30 [8])
CNC(=O)c1cc(Oc2ccc(NC(=O)Nc3ccc(Cl)c(C(F)(F)F)c3)cc2)ccn1.Cc1ccc(S(=O)(=O)O)cc1 [Sorafenib Tosylate],90.6,74.5,81.7,65.2,22 ± 0.23,65.5,14.6 ± 7,63.9,55.5 ± 31,45.9,82.6 ± 1,32.2 ± 0.44,41.9 ± 18
CCOc1cc2ncc(C#N)c(Nc3ccc(OCc4ccccn4)c(Cl)c3)c2cc1NC(=O)C=CCN(C)C [Neratinib (HKI-272)],78.4,43.9,36.4,68.9,30.1 ± 7.1,38.1,27.8 ± 11,21.3,37.6 ± 1.3,38.7,23.2 ± 2.3,49.8 ± 12,96.1 ± 1.7
CO[C@H]1C[C@@H]2CC[C@@H](C)[C@@](O)(O2)C(=O)C(=O)N2CCCC[C@H]2C(=O)O[C@H]([C@H](C)C[C@@H]2CC[C@@H](O)[C@H](OC)C2)CC(=O)[C@H](C)/C=C(\C)[C@@H](O)[C@@H](OC)C(=O)[C@H](C)C[C@H](C)/C=C/C=C/C=C/1C [Rapamycin (Sirolimus)],78.1,52.6,68.3,75.4,40.4 ± 7.5,69.6,30.6 ± 8.6,51.6,39.5 ± 5.2,57.1,25.5 ± 2.9,42 ± 2.1,68.9 ± 29
COc1cccc2c1C(=O)c1c(O)c3c(c(O)c1C2=O)C[C@@](O)(C(C)=O)C[C@@H]3O[C@H]1C[C@H](N)[C@H](O)[C@H](C)O1.Cl [Daunorubicin HCl],128,27.8,23.1,48,32.2 ± 4.8,141,32.8 ± 8.5,31.2,41.3 ± 3.9,49.9,30.4 ± 2.6,42.07 ± 0.39,44.6 ± 10
O=C(O)CO.[NH2-].[NH2-].[Pt+2] [Nedaplatin],85.1,103,105,79.4,52.5 ± 16,89,87.8 ± 5.8,96.8,97 ± 12,51.1,33.06 ± 0.081,56.2 ± 5.7,66 ± 3.2
Cl.Nc1ccn(C2OC(CO)C(O)C2O)c(=O)n1 (stereo not drawn) [Cytarabine hydrochloride],71.5,114,86.3,90.1,75.2 ± 11,105,122 ± 36,147,61.5 ± 3.5,73.9,105 ± 5.7,58 ± 8.3,81.1 ± 11
CC[C@H](C)[C@H]1O[C@]2(CC[C@@H]1C)C[C@@H]1C[C@@H](C/C=C(\C)[C@@H](O[C@H]3C[C@H](OC)[C@@H](O[C@H]4C[C@H](OC)[C@@H](O)[C@H](C)O4)[C@H](C)O3)[C@@H](C)/C=C/C=C3\CO[C@@H]4[C@H](O)C(C)=C[C@@H](C(=O)O1)[C@]34O)O2 [Ivermectin],90.6,57.6,86.6,73.3,38.3 ± 8,81.2,20 ± 3.4,81,37.6 ± 8.1,82.9,76.3 ± 3,40.5 ± 7.1,36.2 ± 3
C=C1C(=CC=C2CCCC3(C)C2CCC3C(C)C=CC(C)C(C)C)CC(O)CC1O (stereo not drawn) [Doxercalciferol],75.3,63.6,61.8,93.1,39.4 ± 14,137,26.4 ± 8.6,75.3,52.8 ± 3,106,54.8 ± 6.5,50.8 ± 12,180 ± 17
CC(C)Nc1cc(-c2c[nH]c(C(=O)NC(CO)c3cccc(Cl)c3)c2)c(Cl)cn1 (stereo not drawn),84.8,59.1,72.7,78.4,39 ± 8.9,135,36.8 ± 21,81.7,43.5 ± 2.5,106,56.5 ± 4,45.3 ± 6.3,104 ± 10
CCCCc1oc2ccccc2c1C(=O)c1cc(I)c(OCCN(CC)CC)c(I)c1.Cl [Amiodarone HCl],96.6,101,94.7,98.4,69.5 ± 16,54.7,32.8 ± 9.1,75,36.2 ± 4,60,40.7 ± 7.3,37 ± 6,83.1 ± 5.7
COc1ccc(CN2CCN(C(c3ccc(F)cc3)c3ccc(F)cc3)CC2)c(OC)c1OC.Cl.Cl [Lomerizine HCl],85.2,90.8,99.6,92.2,85.8 ± 25,73.6,58.8 ± 20,78.5,32.61 ± 0.085,87.8,51.5 ± 0.83,48.1 ± 14,80 ± 1
CC(NCCCc1cccc(C(F)(F)F)c1)c1cccc2ccccc12 (stereo not drawn) [Cinacalcet],102,78.1,91.9,83.9,33.2 ± 2.7,34.2,17.1 ± 4.2,122,43.4 ± 3,33.5,17.3 ± 0.67,34.7 ± 8.7,35.8 ± 1.6
CCOC(=O)C1=C(COCCN)NC(C)=C(C(=O)OC)C1c1ccccc1Cl (stereo not drawn) [Amlodipine],103,93.7,101,90.2,70.6 ± 31,86.4,50.5 ± 42,100,32.2 ± 4.1,69.9,27.6 ± 4,31.9 ± 10,73.4 ± 12
Clc1ccc(C(Cn2ccnc2)OCc2ccsc2Cl)c(Cl)c1 (stereo not drawn) [Tioconazole],98.7,104,111,90.1,115 ± 63,110,40.7 ± 32,92.1,50.1 ± 3.6,119,60.2 ± 8.4,35.8 ± 5.1,100 ± 2.3
CC[C@@H]1/C=C(\C)C[C@H](C)C[C@H](OC)[C@H]2O[C@@](O)(C(=O)C(=O)N3CCCC[C@H]3C(=O)O[C@H](/C(C)=C/[C@@H]3CC[C@H](Cl)[C@H](OC)C3)[C@H](C)[C@@H](O)CC1=O)[C@H](C)C[C@@H]2OC [Pimecrolimus],102,89,82.4,86,71.4 ± 29,65.3,29.4 ± 5.2,76.9,56.5 ± 5.4,71.1,43.9 ± 8,62.5 ± 15,87.7 ± 14
CC(C)CC(NC(=O)CNC(=O)c1cc(Cl)ccc1Cl)B(O)O (stereo not drawn),51.7,24.9,130,23.1,53.4 ± 8.3,116,14.9 ± 0.73,174,33.1 ± 5.4,84.6,58.8 ± 3.8,34.22 ± 0.066,80.3 ± 24
COC(=O)C1=C(C)NC(C)=C(C(=O)OCCN(C)Cc2ccccc2)C1c1cccc([N+](=O)[O-])c1.Cl (stereo not drawn) [Nicardipine HCl],108,94.4,93.5,100,66 ± 2.2,99.9,35.5 ± 4.3,65.4,55.4 ± 8.6,126,55.37 ± 0.27,48.8 ± 8.4,80 ± 5.5

Compound,cell viability (HCI01 [1]),cell viability (UCD52 [2]),cell viability (WHIM2 [3]),cell viability (WHIM30 [4]),cell viability (HCI01 [5]),cell viability (HCI03),cell viability (HCI09),cell viability (HCI11),cell viability (HCI13),cell viability (HCI16),cell viability (UCD52 [6]),cell viability (WHIM2 [7]),cell viability (WHIM30 [8])
CC1(C)CCC(c2ccc(Cl)cc2)=C(CN2CCN(c3ccc(C(=O)NS(=O)(=O)c4ccc(NC(CCN5CCOCC5)CSc5ccccc5)c(S(=O)(=O)C(F)(F)F)c4)cc3)CC2)C1 (stereo not drawn) [ABT-263 (Navitoclax)],76.2,54.1,66.8,62.2,28 ± 2,44.2,21.8 ± 3.1,47.1,33.8 ± 0.76,29.6,36.5 ± 2.4,32.1 ± 4.1,35.2 ± 7.7
CNCCCC12CCC(c3ccccc31)c1ccccc12.Cl [Maprotiline HCl],90.9,81.1,93.2,83.3,89.8 ± 4.9,75.5,56.8 ± 21,78.4,107.1 ± 0.46,80.2,35.4 ± 2.8,66.6 ± 10,44.8 ± 30
CCCSc1nc(NC2CC2c2ccc(F)c(F)c2)c2nnn(C3CC(OCCO)C(O)C3O)c2n1 (stereo not drawn) [Ticagrelor],97.8,91,89.7,75.5,41.1 ± 38,122,47.6 ± 30,80.5,46.1 ± 3.6,80,64.95 ± 0.47,41.2 ± 12,97.7 ± 5.2
CC(C)c1nc(CN(C)C(=O)NC(C(=O)NC(Cc2ccccc2)CC(O)C(Cc2ccccc2)NC(=O)OCc2cncs2)C(C)C)cs1 (stereo not drawn) [Ritonavir],88.2,82.1,88.4,91.1,72 ± 3.7,98,48.2 ± 0.57,83.6,57.8 ± 3.3,96.1,41.5 ± 0.54,62.6 ± 2.7,82 ± 16
CCCCCOc1ccc(-c2ccc(-c3ccc(C(=O)N[C@H]4C[C@@H](O)[C@@H](O)NC(=O)[C@@H]5[C@@H](O)[C@@H](C)CN5C(=O)[C@H]([C@@H](C)O)NC(=O)[C@H]([C@H](O)[C@@H](O)c5ccc(O)cc5)NC(=O)[C@@H]5C[C@@H](O)CN5C(=O)[C@H]([C@@H](C)O)NC4=O)cc3)cc2)cc1 [Anidulafungin],100,82.5,82.8,72.2,45 ± 2.3,67.5,40.3 ± 15,92.4,58.3 ± 5.8,55.2,47.7 ± 8.9,67.4 ± 5.7,112 ± 16
CCOC(=O)C1=C(COCCN)NC(C)=C(C(=O)OC)C1c1ccccc1Cl.O=S(=O)(O)c1ccccc1 (stereo not drawn) [Amlodipine Besylate],93.3,97.5,107,88.5,94.062 ± 0.027,115,63.8 ± 45,110,97.8 ± 2.3,102,50 ± 3.2,37 ± 1.7,81.2 ± 8.3
CCCCc1oc2ccc(NS(C)(=O)=O)cc2c1C(=O)c1ccc(OCCCN(CCCC)CCCC)cc1.Cl [Dronedarone HCl],110,86.5,106,76.2,29.3 ± 12,48,24.4 ± 12,66.1,34.9 ± 1.1,46.6,30.9 ± 5.9,40.9 ± 14,33.3 ± 5.1
Nc1ccn(C2OC(CO)C(O)C2O)c(=O)n1 (stereo not drawn) [Cytarabine],75,106,87.1,80.9,65 ± 1.2,101,94.2 ± 1.1,136,76.4 ± 11,83.3,91.4 ± 17,58.4 ± 8.6,86.07 ± 0.15
CNC1CCC(c2ccc(Cl)c(Cl)c2)c2ccccc21.Cl (stereo not drawn) [Sertraline HCl],92.9,78.6,101,85.2,27.7 ± 2.6,74.8,32.2 ± 4.6,79.2,118 ± 3.2,60.4,29.3 ± 0.42,42.8 ± 3.1,58.9 ± 1.9
CN1CCCC1CCOC(C)(c1ccccc1)c1ccc(Cl)cc1.O=C(O)C=CC(=O)O (stereo not drawn) [Clemastine Fumarate],98.5,85.8,103,78.8,95.7 ± 30,79.3,52.8 ± 36,69.2,136 ± 24,74.4,36.5 ± 3.4,37.8 ± 3,104 ± 10
COc1nc2ccc(Br)cc2cc1[C@@H](c1ccccc1)[C@@](O)(CCN(C)C)c1cccc2ccccc12 [Bedaquiline fumarate],90.7,108,97.8,99.8,79.1 ± 18,75.7,64.5 ± 22,80.3,116.1 ± 1.1,87,42.6 ± 0.72,48.7 ± 2.1,70 ± 2.9
Cl.O.O=C1Cc2cc(CCN3CCN(c4nsc5ccccc45)CC3)c(Cl)cc2N1 [Ziprasidone hydrochloride monohydrate],88.5,94.7,94.5,94.6,33.4 ± 14,64.9,21.8 ± 4.9,36,47.8 ± 5.2,27.2,25 ± 1.1,35.8 ± 1.7,35.7 ± 5.9
CC1CC(=O)NN=C1c1ccc(NN=C(C#N)C#N)cc1 (stereo not drawn) [Levosimendan],89.2,95.2,114,96.7,50.6 ± 31,183,51.9 ± 30,139,145 ± 28,82.2,51.1 ± 2.5,47.8 ± 9.7,86.7 ± 2.7
CC(O)C(=O)O.CCOc1ccc2nc3cc(N)ccc3c(N)c2c1.O [Ethacridine lactate monohydrate],83.7,95.6,58.8,68.3,57.6 ± 15,41.6,24.4 ± 4.4,36.3,57.4 ± 17,,158 ± 32,49.6 ± 8.4,76.2 ± 3
COc1cc2nccc(Oc3ccc(NC(=O)NC4CC4)c(Cl)c3)c2cc1C(N)=O [Lenvatinib (E7080)],89.1,56.2,83,94.1,94.2 ± 28,70.5,79.8 ± 7.3,48.6,44.8 ± 3.3,61.4,57.8 ± 6.3,64 ± 21,48.1 ± 2
CCOC(=O)c1c(CSc2ccccc2)n(C)c2cc(Br)c(O)c(CN(C)C)c12.Cl [Arbidol HCl],86.5,78.9,82.9,92.6,82.6 ± 33,87.3,58.6 ± 4.3,114,64.4 ± 11,92.3,35.7 ± 1.1,39.3 ± 9.1,85.2 ± 6.7
